High-throughput results deposited in PubChem by NMMLSC.
An excerpt weighted towards active compounds, which were near 1.2% of everything screened.
RGS4-Gao reg: modulates binding of RGS4 to human Galphao | P09471 | Multiplexed bead flow cytometry; actives lie on both sides | binding response (% of control), % at 10 µM | 0.33% of 220,000 active | AID 1415; in the data active = binding response below about 49% or above about 150%; inactive = in between;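 note: fluorescent Galphao activated with aluminum fluoride binding bead-coupled RGS4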
Target sequence (P09471 whole entry, looked up): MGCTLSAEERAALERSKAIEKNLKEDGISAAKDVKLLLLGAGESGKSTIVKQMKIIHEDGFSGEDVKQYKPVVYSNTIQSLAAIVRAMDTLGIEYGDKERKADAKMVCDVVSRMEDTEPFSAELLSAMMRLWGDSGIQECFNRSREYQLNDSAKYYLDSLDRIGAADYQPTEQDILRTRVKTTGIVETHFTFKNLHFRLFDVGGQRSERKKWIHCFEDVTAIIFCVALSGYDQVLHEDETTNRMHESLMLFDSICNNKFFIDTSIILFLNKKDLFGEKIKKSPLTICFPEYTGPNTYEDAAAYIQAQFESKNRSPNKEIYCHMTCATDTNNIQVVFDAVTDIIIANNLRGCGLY
RGS8-Gao: regulators of human RGS8-Galphao interaction. multiplexed bead flow cytometry, RGS8-Galphao binding; actives lie on both sides. 0.34% of 220,000 active. response (percent of control binding), % at 10 µM. P09471. AID 1423; in the data active = response below about 60% or above about 140%; inactive = in between;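 note: Galphao activated as the GDP aluminium fluoride complex binding bead-coupled RGS8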
GSH fluor: compound fluoresces at 488/530 nm on GSH beads | 0.25% of 190,000 active | GSH beads flow cytometry, compound fluorescence 488/530 nm; stronger effect = higher value | fluorescence (KMESF) at 10 µM; in the data active = fluorescence above about 89;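 note: glutathione beads carrying GST-tagged Bcl family fusion proteins plus one bare bead set; values are compound well signal with DMSO vehicle wells as background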
RGS16-Gao: modulates binding between human RGS16 and Galphao | O15492+P09471 | bead-based flow cytometry RGS16-Galphao binding, fluorescence; actives lie on both sides | binding response (% of control), % at 10 µM | 0.38% of 220,000 active | AID 1441; call rule not given here;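 note: Galphao activated by GDP with aluminum fluoride before binding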
Target sequence (O15492 whole entry, looked up): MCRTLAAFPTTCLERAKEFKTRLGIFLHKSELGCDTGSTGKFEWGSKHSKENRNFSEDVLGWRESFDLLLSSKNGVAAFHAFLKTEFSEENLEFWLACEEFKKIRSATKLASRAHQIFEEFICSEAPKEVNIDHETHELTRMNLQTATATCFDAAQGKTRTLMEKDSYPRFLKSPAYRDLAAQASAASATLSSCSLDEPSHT
Target sequence (P09471 whole entry, looked up): as the sequence (P09471 whole entry, looked up) above
Avidin bead fluor: avidin bead compound fluorescence profile | 0.38% of 220,000 active | Avidin beads, compound fluorescence 488/530 nm, flow cytometry; stronger effect = higher value | fluorescence (KMESF) at 10 µM; in the data active = fluorescence above about 47
RGS7-Gao: human RGS7-Galphao interaction regulation; Multiplexed bead flow cytometry, RGS7-Galphao binding; actives lie on both sides; binding response (% of control), % at 10 µM; 0.35% of 220,000 active; in the data active = binding response below about 49% or above about 150%; inconclusive = no clear call, values can overlap the other calls; inactive = in between;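 note: fluorescent Galphao held in activated GDP-AlF4 state binding bead-coupled RGS7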
The depositor's hits bear a star; ? = inconclusive; nt = no result given; [ ] = remark or other dose.

SMILES | RGS4-Gao reg | RGS8-Gao | GSH fluor | RGS16-Gao | Avidin bead fluor | RGS7-Gao
O=C(NNC1=NCCC1)c1ccc(Br)cc1 | 115 | 136 | 261* | 213 | 5 | 111
COc1ccc(-c2cc(C#N)nc(N3CCNCC3)n2)cc1 | 136 | 128 | 15 | 122 | 49* | 146
CCOC(=O)c1ccc2c(c1)nc(SCC(=O)c1ccco1)n2CC | 97 | 91 | 255* | 52 | 5 | 95
N#C/C(C(=O)c1ccccc1)=C1/CCCN1 | 104 | 100 | 31 | 106 | 48* | 110
CCCOC(=O)c1ccc(NC(=O)c2ccccc2OC)cc1 | 104 | 99 | 70 | 103 | 13 | 103
Cc1ccc(NC(=O)CCCSc2ccccc2)cc1S(=O)(=O)N1CCOCC1 | 110 | 101 | 10 | 113 | 101* | 149
Cn1c(-c2ccc3c(c2)OCO3)cnc1NCc1cccc(O)c1 | 100 | 103 | 29 | 107 | 12 | 94
Cc1ccc(-c2noc(-c3ccoc3C)n2)cc1 | 91 | 95 | 12 | 93 | 8 | ?
CCOC(=O)N1CCC(NCc2c(C(=O)N(C)Cc3ccccc3)nc3ccccn23)CC1 | 94 | 95 | 17 | 88 | 6 | 87
Cc1ccc(Nc2c(-c3ccc(N(C)C)cc3)nc3ncccn23)cc1 | 96 | 97 | nt | 92 | 14 | ?
CCOC(=O)Cc1csc(NC(=O)CSc2nnc(-c3ccc(C)cc3)o2)n1 | 96 | 99 | 36 | 104 | 7 | 98
CC(=O)NC1(C(F)(F)F)NC(=O)N(CC(C)C)C1=O (stereo not drawn) | 101 | 99 | 16 | 100 | 53* | 109
CN(C)S(=O)(=O)c1cccc(NC(=O)COC(=O)CCOc2ccccc2)c1 | 120 | 97 | 13 | 101 | 88* | ?
CC(=O)NC(Cc1ccc(C(C)C)cc1)C(=O)NC1CCN(C(=O)c2cccc(C)c2)CC1 (stereo not drawn) | 99 | 102 | 19 | 105 | 11 | 98
CC(CN1CCCCC1)C(=O)NNC(=O)C12CC3CC(CC(C3)C1)C2 (stereo not drawn) | 103 | 102 | 21 | 103 | 24 | 105
Cc1nc(SCC(=O)NCc2ccccc2)c2oc3ccccc3c2n1 | 102 | 102 | 24 | 100 | 50* | 105
COc1ccc(CCN2C(=O)c3ccccc3C2(O)c2ncc[nH]2)cc1OC (stereo not drawn) | 95 | 98 | 146* | 101 | 4 | 95
Cc1cc(C)n(-c2nc(NCC(C)O)c3c4c(sc3n2)CCCC4)n1 (stereo not drawn) | 101 | 103 | 24 | 100 | 47* | 100
CC(C)(C)C(=O)N(CCN(C(=O)C(C)(C)C)c1ccccc1)c1ccccc1 | 111 | 103 | 17 | 109 | 50* | 113
O=C1Nc2ccccc2N(O)N1c1ccc(S(=O)(=O)Nc2ccccn2)cc1 | 115 | 113 | 32 | 119 | 64* | 128
CC1CC2(CCCCC2)N2C(=O)C(=O)c3cccc1c32 (stereo not drawn) | 41* | 43* | 12 | 28 | 3 | 29*
COc1ccc(CNC(=O)C/C(C)=N/NC(=O)COc2cccc(C)c2)cc1 | 104 | 100 | 11 | 105 | 3 | 103
CN(Cc1cnccn1)Cc1ccccc1OCC(O)CN1CCc2ccccc2C1 (stereo not drawn) | 102 | 104 | 13 | 102 | 1 | 98
CSc1ncccc1C(=O)OCC(=O)C(C)(C)C | 101 | 99 | 6 | 102 | 22 | 97
CC(=O)NC1CC(C)(C)N(OC(C)=O)C(C)(C)C1 | 111 | 105 | 36 | 114 | 53* | 133
SMILES | RGS4-Gao reg | RGS8-Gao | GSH fluor | RGS16-Gao | Avidin bead fluor | RGS7-Gao
CCC(=O)NC(Nc1nc(C)cs1)(C(=O)OC)C(F)(F)F (stereo not drawn) | 97 | 100 | 25 | 101 | 6 | 93
O=C(Nc1ccc(Oc2cccc(C(F)(F)F)c2)nc1)c1cccs1 | 107 | 101 | nt | 104 | 7 | ?
CS(=O)(=O)CC(=O)Nc1ccc2nc3n(c(=O)c2c1)CCCCC3 | 99 | 101 | nt | 102 | 5 | ?
O=C(Cn1[nH]c(=O)c2ccccc2c1=O)Nc1ccc2c(c1)CCC2 | 102 | 100 | 270* | 105 | 8 | 100
O=C(COC(=O)c1ccncc1)NCCCc1ccccc1 | 154*[activator] | 139 | 14 | 148 | 11 | 152*[activator]
Cc1sc2ncnc(NCc3ccccc3)c2c1C | 94 | 100 | 25 | 94 | 12 | 100
COc1cccc(/C=N/n2c(N)c(S(=O)(=O)c3cccs3)c3nc4ccccc4nc32)c1 | 100 | 101 | 53 | 100 | 7 | 101
O=C(O)CC(=O)Nc1ccccc1C(=O)O | 97 | 98 | 31 | 97 | 12 | 94
O=S(=O)(CCc1ccccc1)/N=C/c1cccs1 | 118 | 98 | 17 | 124 | 51* | 118
O=C(c1cc2c(ccc3ccccc32)o1)N1CCN(c2ncc(C(F)(F)F)cc2Cl)CC1 | 102 | 100 | 277* | 104 | 8 | 100
CCCOc1ccc(C(CC(=O)O)NC(=O)c2cccs2)cc1 (stereo not drawn) | 100 | 101 | 27 | 99 | 33 | 103
O=C(O/N=C1\CCS(=O)(=O)c2sccc21)c1ccccc1 | 103 | 105 | 16 | 110 | 51* | 107
Cc1ccc(CN2CC(C(=O)Nc3ccc(F)c([N+](=O)[O-])c3)CC2=O)cc1 (stereo not drawn) | 102 | 99 | 6 | 107 | 25 | 99
O=C(NC1CCCc2ccccc21)c1cccnc1 (stereo not drawn) | 102 | 101 | 256* | 106 | 7 | 103
CCN(CC)c1ccc(/C=C(\C#N)C(=O)c2ccc(Br)cc2)cc1 | 122 | 103 | 151* | 126 | 23 | 115
COc1c(N2CCN(C(=S)NCc3ccccc3)C(C)C2)c(F)cc2c(=O)c(C(=O)O)cn(C3CC3)c12 (stereo not drawn) | 105 | 103 | 35 | 103 | 55* | 110
O=C(Nc1ccccn1)c1onc2c1CCCC2 | 98 | 96 | 11 | 84 | 4 | 103
Cc1c(Cc2ccc3c(c2)OCO3)sc(NC(=O)c2ccc3ccccc3c2)c1C(N)=O | 20* | 29* | 13 | 11* | 1 | 35*
O=C(NCc1ccco1)C1CC2CCC1C2 (stereo not drawn) | 116 | 134 | 246* | 173 | 9 | 135
CN(C)c1nc(N)nc(N(c2ccccc2)c2ccccc2)n1 | 101 | 100 | 18 | 98 | 7 | 100
Cc1cc(C(=O)NC2CCCc3ccccc32)no1 (stereo not drawn) | 95 | 97 | 22 | 97 | 47* | 102
O=c1cc(CN2CCN(c3ccccc3O)CC2)nc2sccn12 | 92 | 97 | 255* | 94 | 7 | 91
Cc1nn(CC(=O)N2CCc3ccccc3C2)c(C)c1[N+](=O)[O-] | 99 | 100 | 10 | 106 | 11 | 98
